The panel holds about 79,000 compounds, 15% with a hit somewhere; the sample as a whole holds those more often. A number with no mark means an inactive call. Calls of active or inactive are those of the source. Rule as the data show it: active = growth inhibition above about 70%; inactive = the rest.

This passage reports growth inhibition results from PubChem BioAssay (NCI).

The experiment is described as follows: NCI Yeast Anticancer Drug Screen. Data for the bub3 strain (AID 167). As to conditions: S. cerevisiae bub3 mutant strain, at 50.0 µM, hits give high values. The essentials: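 Mutant yeast screening strain plus compound; vehicle-treated cultures serve as the 0% inhibition reference.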
With `Cc1nc(C(N)=S)sc1C(=O)CC(=O)C(=O)Nc1c(C(C)C)cccc1C(C)C`, the growth inhibition was -8.55%. As for `NC(CCNCCc1ccccc1)CNCCc1ccccc1` (stereo not given), the figure is -6.5%; as for `O=C(COc1ccc(Cl)c(Cl)c1)Nc1ccc(C(=O)CCl)cc1`, 42.5%; as for `CCOC(=O)c1ccc(N[C@@H]2c3cc4c(cc3C(c3cc(OC)c(O)c(OC)c3)[C@H]3C(=O)OCC32)OCO4)cc1` (stereo not given in full), 88% (active). As for `CC(Cc1nc2ccccc2[nH]1)Cc1nc2ccccc2[nH]1`, the growth inhibition is 2.3%. For `CC1(c2ccc(C(O)c3ccccc3)s2)OCCO1` (stereo not given) the value was 11.4%. For the molecule `O=C1c2ccccc2-c2ccc(N3C(=O)C=CC3=O)cc21`, the growth inhibition is 92.4% (active). For `O=NNc1nc2ncccc2cc1-c1ccccc1Cl` the value was -22.2%; for `Cc1c(Cl)cccc1NC(=O)C(=O)C1C(=O)CC(C)(C)CC1=O`, 15.2%; for `Cc1cccc(/C=N/Nc2ccc([N+](=O)[O-])cc2[N+](=O)[O-])c1C`, -15.6%. As for `O=C(O)C1Cc2nc[nH]c2CN1CO` (stereo not given), the figure is 23.7%; as for `CN(C)CCNc1ccc(NCCN(C)C)c2c1C(=O)c1ncsc1C2=O`, 2.1%. For `C=CCOC(=O)c1ccco1` the value was 0.45%; for `CC1(C)CC(C)(OC(=O)c2ccccc2)N=N1` (stereo not given), 4.35%; for `COC(=O)CCCc1ccc2c(c1)CC1(C2)Cc2cc3c(cc2C1)CCCC3`, -11.9%. As for `CCOC(=O)NC(=O)c1cn(CC(=O)NCC(=O)NCC(=O)NCCCN2CCN(CCCNC(=O)CNC(=O)CNC(=O)Cn3cc(C(=O)NC(=O)OCC)c(=O)[nH]c3=O)CC2)c(=O)[nH]c1=O`, the growth inhibition was -1.05%. As for `CC(=O)NC1C(OCC(=O)NCCNc2ccc([N+](=O)[O-])c3[nH]c4ccccc4c(=O)c23)C(O)C(CO)OC1(C)OCc1ccccc1` (stereo not given), the figure is -18.4%. For `O=C(CCCl)OC1CCCC1` the value was -5.65%; for `CN(/N=C\c1ccc2ccccc2c1)C1=NCCN1`, 4.1%. For `C(=C\c1cc(-c2cc(/C=C/c3ccccc3)[nH]n2)n[nH]1)/c1ccccc1` the value was -8%. Consider `CCOC(=O)CCC(C(=O)c1cccnc1)c1ccccn1` (stereo not given), for which the growth inhibition was -4.6%. For `COc1c(CO)cc(C)cc1CO` the value was -0.7%; for `Cc1ccc(OCCNCCO)cc1`, -1.2%.

Turning to `CCCCCCCCCCCCCCCCCC(CCCCCCCC)CCCCCCCC`, the growth inhibition is 0.25%. Consider `CCCCCCn1cnc2c(=S)nc[nH]c21`, for which the growth inhibition is -0.65%.

As to `O=S(O)CCCCSSCC(O)CO` (stereo not given), the growth inhibition was 24.1%. As for `O=C1OC(c2cccc(Cl)c2)=N/C1=C\c1cc(Br)ccc1O`, the figure is -0.4%; as for `CC(CC#N)NC(=O)C1CCC(N)=N1` (stereo not given), -7.35%; as for `CCCCCCCCCCCCCCCCS`, 6.6%.

In the case of `CCOC(=O)CC1(c2ccccc2)OC(=O)c2ccccc21` (stereo not given), the growth inhibition was 16.9%. With `NC(N)=NC(N)=Nc1ccccc1Br`, the growth inhibition is 7.05%.

For `CN(C)c1nc(-c2ccccc2)c(Cc2ccccc2)c(=O)o1`, the growth inhibition is 7.25%.

On to `c1cc2c3c(c1)ccc1ccc4cccc(c4c13)O2`, for which the growth inhibition was -3.45%. For `CC(C)CCC[C@@H](C)[C@H]1CC[C@H]2[C@@H]3CC[C@H]4C[C@H](N[C@@H]5CC[C@@]6(C)[C@@H](CC[C@@H]7[C@@H]6CC[C@]6(C)[C@@H]([C@H](C)CCCC(C)C)CC[C@@H]76)C5)CC[C@]4(C)[C@H]3CC[C@]12C` the value was 15.3%. Regarding `O=C(N/N=C/c1cc(Br)cc(Br)c1O)c1ccccc1`, the growth inhibition is -2.05%.

As for `O=[N+]([O-])c1ccc(N=C/C=C/Nc2ccc([N+](=O)[O-])cc2)cc1`, the growth inhibition is 6.3%. As for `CC(C)(/C=N\O)NO`, the figure is -9.05%. As for `CC(=O)OC1CCC2(C)C(CCC3(C)C2CCC2C4C5OC(=O)C4(CCC5(C)C)CCC23C)C1(C)C` (stereo not given), the figure is -33%; as for `O=C1NC(=O)c2c1c1cnn(-c3ccccc3)c1n1cccc21`, 1.2%; as for `O=C1c2ccccc2-c2ccc(-n3c(=O)c4ccccc4c4ccccc4c3=O)cc21`, 8.35%.
